We go through 37 molecules from PubChem BioAssay (EPA / NIEHS).

Results filed as inconclusive are left out. The source made the active and inactive calls. How the source made its calls: active means hit-call score of the fitted dose curve at least 0.9, where 1 is the maximum; inconclusive means response in the unintended direction; inactive means score below 0.9.

For orientation: AC50 means the midpoint of the concentration-response curve, whichever way the signal moves.

The nature of the test: ACEA_ER_AUC_viability: ACEA Biosciences xCELLigence Real-Time Cell Analysis on Estrogen Receptor Agonism for Viability (AID 2283782).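 Further: hit means loss of impedance signal meaning reduced cell growth or viability.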 Put shortly: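 Continuous-exposure impedance cell analysis uses T-47D cells in charcoal-stripped serum, eight 1:4 dilutions topping at 100 uM final, biological duplicate. Area under the growth curve at 80 h is fitted against DMSO baseline.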
Consider `CC(CO)(CO)[N+](=O)[O-]`, for which the outcome was inactive.
The same measure, in the same setting: the value for `CC(C)Cc1ccc(C(C)C(=O)O)cc1` (configuration not stated) was “inactive”; that for `C=CCCCCCCCCC(=O)OCC` was “inactive”.
On the same count and under the same terms, the value for `CCC(=O)OC(C)(C)C1CC=C(C)CC1` (configuration not stated) was “inactive”.
Turning to `Cc1cc(O)c(C)c(C)c1O`, the AC50 is 76.1 µM (active).
For `O=C(O)CS`, the molecule was called inactive.
For `C=C(C)C(=O)OCCC[Si](OC)(OC)OC`, the outcome was inactive.
Consider `CC/C=C/CCCCCCCCCCOC(C)=O`, for which the call was inactive.
Turning to `CC(=O)OC(C)(C)C1CC=C(C)CC1` (configuration not stated), the AC50 was 79 µM (active).
On to `CCCCC/C=C\C=C\C(=O)OCC`, for which the AC50 is 80.8 µM (active).
On the same count and under the same terms, the value for `C=C/C(C)=C/C/C=C(\C)CCC=C(C)C` was 89.9 µM (active).
Consider `N#CCCNCCC#N`, for which the outcome was inactive.
Same read-out and setting: in the case of `FC(F)(F)c1ccc(Cl)c(Cl)c1` it was “inactive”.
Take `CC1(C)CC(=O)CC(C)(C)N1`: the result was inactive.
Same read-out and setting: in the case of `c1ccc(-c2nn[nH]n2)cc1` it was “inactive”.
In the case of `c1ccc(Sc2ccccc2)cc1`, the AC50 was 83.4 µM (active).
On to `CC(C)(O)C(=O)c1ccc(OCCO)cc1`, for which the molecule was classed as inactive.
Same read-out and setting: the value for `Cc1ccc(C(C)(C)O)cc1` was “inactive”.
As for `CCCCCC(=O)O[C@]1(C(C)=O)CC[C@H]2[C@@H]3CCC4=CC(=O)CC[C@]4(C)[C@H]3CC[C@@]21C`, the AC50 was 49.8 µM (active).
On the same count and under the same terms, in the case of `CCCCCCCCCCCCCCCCCC(=O)OCCCCCCCCCCCCCC(C)C` it was 77 µM (active); in that of `O=C(O)c1ccco1`, 50 µM (active).
Turning to `CCCC1CCC(=O)CC1`, the outcome was inactive.
Same read-out and setting: the value for `COc1ccc2[nH]cc(CCNC(C)=O)c2c1` was “inactive”; that for `CC(O)COCC(C)O` (configuration not stated) was “inactive”; that for `CCOC(=O)C(=O)OCC` was “inactive”.
Consider `CC(=O)CCC(=O)O`, for which the result was inactive.
The same measure, in the same setting: the value for `CCCC[N+](C)(CCCC)CCCC` was “inactive”; that for `CCCCCc1cccc(=O)o1` was “inactive”.
As for `CCOc1ccc(NC(C)=O)cc1`, the molecule was called inactive.
For the molecule `O=C1OCc2ccccc21`, the call was inactive.
The same measure, in the same setting: in the case of `CCO[Si](CCC#N)(OCC)OCC` it was “inactive”.
`CC(C)CCCC(C)(C)O`: the result was inactive.
The same measure, in the same setting: in the case of `Cc1ccccc1S` it was “inactive”.
As to `CN(C)CCC=C1c2ccccc2CCc2ccccc21`, the AC50 is 26.2 µM (active).
In the case of `CC(=O)CCC=C(C)CCC=C(C)C`, the AC50 was 63.6 µM (active).
In the case of `C[Si]1(C)N[Si](C)(C)N[Si](C)(C)N1`, the call was inactive.
As to `O=C(O)C(F)(F)OC(F)(F)C(F)(F)OC(F)(F)C(F)(F)C(F)(F)C(F)(F)F`, the molecule was called inactive.
